This is a sample that favours compounds with a hit; in the whole collection about 21% have one here.
Cycloheximide cs: Cycloheximide Counterscreen for Small Molecule Inhibitors of Shiga Toxin; cell reporter, cycloheximide protein synthesis inhibition counterscreen; max response, %; 300,000 compounds, 12% hits; in the data active = max response mostly above about 13%, no sharp cut-off; inactive = mostly below about 14%; also: read at 38.3 µM for the half of the compounds with a filed dose; 0% is about no effect
Pf growth 96h: Primary qHTS for delayed death inhibitors of the malarial parasite plastid, 96 hour incubation. Potency, µM (series often up to 28.7 µM), inactives show top-dose activity change, negative = inhibition, actives largely listed as inhibitors. P. falciparum luciferase reporter growth, 96 h. 320,000 compounds, 6.9% hits; also: potency is read from the fitted curve at half-maximal effect; % is scaled to controls: 0 for no effect and ±100 for the full control effect
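Compounds incubated with erythrocytes infected by luciferase-expressing P. falciparum (2% hematocrit, 0.05% parasitemia final) for 96 hours, 37 C in 5% CO2. Growth inhibition scored as decreased luciferase luminescence.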
Shiga toxin inh: A qHTS for Small Molecule Inhibitors of Shiga Toxin. Vero cells, Shiga toxin protein synthesis inhibition reporter. inhibition, % at 38.7 µM. 290,000 compounds, 9.2% hits; in the data active = inhibition mostly above about 28%, no sharp cut-off; inactive = mostly below about 43%; also: 0% is about no effect
Pf growth 48h: Primary qHTS for delayed death inhibitors of the malarial parasite plastid, 48 hour incubation; P. falciparum luciferase growth in erythrocytes, 48 h; Potency, µM (top dose mostly 28.7 µM), for the others: at the top dose activity change, negative = inhibition, usual class: inhibitors; 310,000 compounds, 5.9% hits; AID 504832, 2011; also: potency is read from the fitted curve at half-maximal effect; % is scaled to controls: 0 for no effect and ±100 for the full control effect
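Here the parasites carry a stable luciferase gene and grow inside erythrocytes in Albumax-based RPMI medium with compound for one erythrocytic cycle. Activity is scored as loss of luminescent signal.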
NS1 function inh: qHTS Assay for Inhibitors of Influenza NS1 Protein Function; Potency, µM (highest dose often 46.1 µM), for the others: top-dose activity, positive = more growth; 270,000 compounds, 0.4% hits; calls by dose curve; also: potency is read from the fitted curve at half-maximal effect; actives are rising curves; nearly all actives have a fitted effect of over 50% in size
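Recovery from NS1-induced slow growth read by OD600 in budding yeast switched to galactose assay medium (pH 6.0, -URA) at 1:100 dilution. Compound 23 nl per well; the matching strain lacking NS1 serves as control.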
Sm TGR inh: qHTS Assay for the Inhibitors of Schistosoma Mansoni Peroxiredoxins | purified TGR, DTNB reduction, TNB absorbance 405 nm | Potency, µM (series often up to 114 µM), without a hit: top-dose activity change, negative = inhibition, hits mostly inhibitors | 360,000 compounds, 3% hits; also: potency is read from the fitted curve at half-maximal effect; % is scaled to controls: 0 for no effect and ±100 for the full control effect; nearly all actives have a fitted effect of over 60% in size
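Kinetic colorimetric format: TGR-catalysed, NADPH-driven DTNB reduction monitored via TNB absorbance. Enzyme dispensed at 20 nM; compound exposure 15 min at room temperature before reaction start.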
* = called active by the depositor; i = inactive; u = inconclusive; x = not tested or not shown; [ ] = remark or other dose. Unless noted, calls follow the shape of the dose curve; as a rule, active = well fitted curve in the direction sought with a large enough effect; inconclusive = small, poorly fitted or top-dose-only effect, or another doubt; inactive = no such curve, though single readings can be large; an effect the other way counts as inactive or inconclusive.

SMILES | Cycloheximide cs | Pf growth 96h | Shiga toxin inh | Pf growth 48h | NS1 function inh | Sm TGR inh
N#Cc1c(NC(=O)/C=C/C(=O)O)sc2c1CCN(Cc1ccccc1)C2 | 3 | 10µM* | 16 | -29% | 4% | 25µM*
Nc1nc(NC(=O)c2cccs2)nn1-c1ccccc1 | 30* | -27% | 84 | 144% | 4% | 4%
O=C(NCCCN1CCN(c2ccc(F)cc2)CC1)Nc1ccccc1Cl | x | x | x | x | x | 3%
O=C(Nc1ccc(F)cc1)N1CCOCC1 | -2 | u | 23 | 20% | -3% | 5%
Cc1ccc(NC(=O)CSc2nnc(CNC(=O)c3cccs3)o2)c(C)c1 | -2 | 8% | -2 | 10% | x | -8%
CC(Oc1cccc(Cl)c1)C(=O)Nc1cc(S(=O)(=O)N2CCOCC2)ccc1N1CCCCC1 (stereo not drawn) | x | u | x | 8.3µM* | x | -7%
CCCNC(=O)CSc1ccc(S(=O)(=O)N2CCCCC2)cn1 | x | u | x | u | x | -1%
COC(=O)/C=C/COc1ccccc1[N+](=O)[O-] | 43* | -12% | 107* | 83% | 7% | -5%
CC(NS(=O)(=O)c1ccc2c(c1)oc(=O)n2C)c1ccccc1 (stereo not drawn) | -5 | u | -21 | -21% | 1% | -1%
COc1cc(N=CC2=C(O)c3ccccc3C2=O)cc(OC)c1 | 20* | -105% | 64* | 6% | 4% | -11%
O=C(Nc1ccccc1)c1cnc2n(c1=O)CCS2 | 15 | 141% | 47 | 94% | -30% | -7%
CCCCN(Cc1ccccc1)C(=O)C1CCN(S(=O)(=O)c2c(C)noc2C)CC1 | 2 | u | 4 | x | 14% | 0%
O=C(Nc1ccc(F)cc1)Nc1ccccc1F | 65* | 1% | 109* | 120% | -34% | x
COc1ccc(OCCN(C)C(=O)c2cccc(S(=O)(=O)N(C)c3ccccc3)c2)cc1 | x | u | x | u | x | 3%
CC(=O)c1cccc(OCc2cc(C(=O)N3C[C@H]4CC[C@H]3C4)no2)c1 | 50* | u | 82* | 41% | -33% | 7%
Cc1ccsc1C(=O)Nc1ccc(F)c([N+](=O)[O-])c1 | 35* | -5% | 53* | -16% | -6% | -9%
Cc1ccc(C(=O)N2CCC(C(=O)NC3CCCCCC3)CC2)cc1 | 28* | u | 56 | u | -6% | 32%
Cc1ccc(CNC(=O)CCCn2c(=O)c3ccccc3n(CC(=O)C(C)(C)C)c2=O)cc1 | x | x | x | x | x | -4%
C=C(C)C(=O)Oc1ccc(N2C(=O)CCC2=O)cc1 | 17* | -17% | 18 | 28% | -1% | -29%
NC(=O)c1ccccc1OCC(=O)Nc1ccc(Cl)c(Cl)c1 | 39* | i | 71* | 29% | -5% | 7%
O=C(Cc1cccs1)NCc1ccc(Cl)cc1Cl | 42* | u | 104* | -98% | -19% | 77%
COc1cc(C(CCN2CCCCC2)c2c(OC)cc(OC)c3c(-c4ccccc4)cc(=O)oc23)cc(OC)c1OC (stereo not drawn) | -14 | 5.9µM* | -23 | 10µM* | -6% | 45µM*
NC(=O)c1c(NC(=O)c2c(F)cccc2F)sc2c1CCN(Cc1ccccc1)C2 | 8.3* | -10% | 19* | -3% | -38% | 0%
O=S(=O)(N1CCCCC1)n1c(Cc2ccccc2)nc2ccccc21 | 8 | x | -3 | 12µM* | -40% | 16%
O=C(/C=C/c1ccc(OC(F)F)cc1)OCC(=O)N1CCC(c2ccccc2)=N1 | x | u | x | u | x | -15%
SMILES | Cycloheximide cs | Pf growth 96h | Shiga toxin inh | Pf growth 48h | NS1 function inh | Sm TGR inh
COc1ccc(C2Nc3ccccc3C(=O)N2O)cc1CN1CCOCC1 (stereo not drawn) | -3 | 21% | -5 | 7% | 2% | -24%
COCCNC(=O)c1ccc2c3n(nc2c1)-c1ccc(Cl)cc1CO3 | 7.5* | 105% | 44* | 120% | -5% | 0%
O=C(COC(=O)c1cc(-c2ccco2)nc2ccccc12)NCc1ccc2c(c1)OCO2 | -1 | -11% | -2 | -18% | -3% | 8.9µM*
COc1cccc([C@@H]2Oc3ccc(OC)cc3C(=O)[C@H]2OC(=O)Nc2cc(OC)c(OC)c(OC)c2)c1 | 11* | 2% | 45* | u | 6% | 3%
Cc1ccc(S(=O)(=O)N2CCOCC2)cc1C(=O)N1CC(C)OC(C)C1 (stereo not drawn) | x | 5% | x | 22% | x | -2%
C=CCSC1=NN2CCS(=O)(=O)N=C2S1 | 1 | 11% | 17 | 18% | x | 7%
Cc1cc(NC(=O)CSc2nncn2N)no1 | -6 | 3% | -8 | -8% | x | 1%
Cc1ccsc1C(=O)NNC(=O)CCN1CCN(c2ccccc2)CC1 | x | 42% | x | 26% | x | 0%
Brc1ccc(C=Nc2ccc(Nc3ccccc3)cc2)s1 | 4 | 13µM* | -9 | u | u | u
O=C(Oc1ccc(OC(=O)N2CCOCC2)cc1)c1ccccc1 | 12* | 2% | 14 | 2% | 2% | 0%
O=C(CNC(=O)c1cccc(F)c1)N/N=C/c1cccs1 | 6 | -19% | 27 | 42% | 4% | 8%
CC(C)c1ccc2c(c1)CCC1C(C)(CN)CCCC21C (stereo not drawn) | -4 | 10µM* | 21 | u | 8% | 9%
O=C(c1noc2c1CCc1ccccc1-2)N1CCc2ccccc2C1 | 28* | 8% | 60* | 7% | -20% | -10%
O=C(CSc1cn(CCNC(=O)c2ccc3ccccc3c2)c2ccccc12)NCc1ccco1 | 15* | u | 22 | u | 18% | 5%
O=C(NCCCN1CCCC1=O)c1cc2nc(-c3ccco3)cc(C(F)(F)F)n2n1 | -5 | 21% | -6 | -2% | 4% | -35%
COC(=O)N/N=C/c1ccccc1Cl | 9 | 78% | 21 | i | x | 6%
COc1ccc(Cl)cc1CNCCCSc1ncccn1 | -1 | u | -3 | u | 7% | -2%
COc1cccc(CSc2nc3cc4c(cc3cc2C)OCCO4)c1 | 1 | 5.9µM* | -4 | -8% | 9% | 0%
COc1ccc(-n2c(SCC(=O)O)nnc2-c2ccc(NC(=O)c3ccccc3)cc2)cc1 | -4 | 18% | 19 | 5.2µM* | 0% | 0%
O=C(NCc1ccco1)C1CCN(S(=O)(=O)Cc2ccccc2)CC1 | -2 | u | 14 | 6% | -7% | -20%
CCCCCCCOC(=O)c1ccc(OC(=O)c2cccnc2)cc1 | 16* | -7% | 53 | x | 7% | -8%
COc1cc2c(c(OC)c1OC)-c1c(cc3c(c1OC)OCO3)[C@@H](OC(C)=O)[C@H](C)[C@H](C)C2 | -4 | 10µM* | 17 | 13µM* | u | -2%
